The panel holds about 83,000 compounds, 20% with a hit somewhere; the sample as a whole holds those more often.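 Assay: single dose, 48 h. Readout: percent growth (0 = no net growth; negative = cell death). Active: <10.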 Values without a mark were called inactive. The source made the active and inactive calls.

The subject of this test is SF-295 CNS. The experiment in a line: NCI-60 one-dose screen, 48 h (100 = growth as untreated, 0 = no growth, -100 = all killed). The conditions noted are these: 10 µM unless noted.
As for `N#CCCN=Nc1c(O)[nH]c2ccc([N+](=O)[O-])cc12`, the growth was 105%.
Next, `COc1cc(-c2ccc3c(c2)NC(=O)/C3=C\c2ccc[nH]2)ccc1O`: -19.6% (active); `C=C(C)[C@@H]1CC[C@]2(C(N)=O)CC[C@]3(C)[C@H](CC[C@@H]4[C@@]5(C)C/C(=C/c6ccco6)C(=O)C(C)(C)[C@@H]5CC[C@]43C)[C@@H]12`: 90.2%; `O=C1Nc2c(ccc(Cl)c2Cl)/C1=C\c1cc(C(F)(F)F)cc(C(F)(F)F)c1`: 5.61% (active).
For the molecule `COc1cc2c(cc1-c1c(C)noc1C)ncc1nc(C3CCOCC3)n([C@@H](C)COC(F)F)c12`, the growth is 52%.
Next, `O=C1Nc2c(ccc(Cl)c2Cl)/C1=C\c1ccc(C(F)(F)F)cc1`: 77.2%; `C[n+]1ccccc1/C=C/c1ccc2cccc(O)c2n1`: 109%; `COc1ccc(/C=C/c2nc3ccccc3nc2/C=C/c2ccc(OC)cc2)cc1`: 102%.
For the molecule `C=CC(=O)Nc1cccc(-c2nc(SC)nc(NCCN3CCOCC3)c2C#N)c1`, the growth was 106%.
Next, `COc1cc2nc(N3CCCC3)nc(NCc3ccccc3)c2cc1OC`: 71.1%; `COc1cc(CNc2oc(-c3ccccc3)c(-c3ccccc3)c2C#N)cc(CN2CCN(C)CC2)c1O`: 51.7%.
With `O=C(/C=C/c1cc(CN2CCOCC2)c(O)c2ncccc12)c1cc(CN2CCOCC2)c(O)c2ncccc12` the figure was 14.7%; with `CSc1nc(NCCO)c(C#N)c(-c2cccc([N+](=O)[O-])c2)n1`, 98.3%; with `CCN(CC)c1ccc(-c2cc(-c3cc(OC)c(OC)c(OC)c3)nc(N3CCOCC3)c2C#N)cc1`, -54.6% (active).
With `COc1ccc2[nH]cc(-c3noc(C(=O)c4cn(C)c5ccc(F)cc45)n3)c2c1` the figure was 98.8%.
Consider `CCCc1cc(=O)n2c(C(=O)Nc3cccc(C(=O)OCC)c3)c(C(=O)Nc3ccc(F)cc3)sc2n1`, for which the growth was 44.5% [30 µM].
With `O=S(=O)(Nc1ccc(I)cc1F)c1ccc(-c2cnc(C3CC3)o2)cc1` the figure was 28.6%; with `COC(=O)c1cccc(NC(=O)c2ccc(-c3cccc(N)c3)o2)c1`, 98.4%.
Next, `O=C(/C=C/c1ccccc1)c1ccc(O)c(CN2CCN(c3cc4c(cc3F)c(=O)c(C(=O)O)cn4C3CC3)CC2)c1`: 4.62% (active).
Next, `Cc1[nH]c(-c2cc(N)ccc2Cl)c2c1C(=O)CCCC2`: 31.8%.
As for `Nc1nc2ncc(CCNc3ccc(C(=O)O)cc3)nc2c(=O)[nH]1`, the growth was 110%.
Turning to `O=C1c2cc3c(cc2-c2c1c1ccc(F)cc1c(=O)n2CCCNCCO)OCO3`, the growth is -14.3% (active).
`N#C/C(=C\c1ccc(-c2cc(C(F)(F)F)ccc2Cl)o1)c1nc(-c2ccco2)cs1`: the growth was 101%.
`O=c1cc(CSc2nnc(-c3ccc(F)cc3)o2)c2ccc3ccccc3c2o1`: the growth was 89.5%.
With `C=C(C)[C@@H]1CC[C@]2(C(=O)OC)CC[C@]3(C)[C@H](CC[C@@H]4[C@@]5(C)C/C(=C/c6cccc(I)c6)C(=O)C(C)(C)[C@@H]5CC[C@]43C)[C@@H]12` the figure was 97.6%.
With `O=C1OCC2=C1C(c1ccncc1)c1cc3c(cc1N2CCO)OCO3` (stereo not given) the figure was 102%; with `COC(=O)c1ccc(NC(=O)c2ccc(-c3cccc([N+](=O)[O-])c3)o2)cc1`, 94.9%.
With `O=c1cc(/C(=C2/C=CC=N2)c2ccc[nH]2)c2cc(Cl)ccc2o1` the figure was 13.9%; with `COc1ccc2nc(NC(=O)CSc3nnc4n3S(=O)(=O)c3ccccc3N4c3ccccc3)sc2c1`, 73.2%.
For `Cc1cc(C)nc(SC2=C(Nc3ccc(C)c(Cl)c3)C(=O)N(Cc3ccccc3)C2=O)n1`, the growth is -3.52% [30 µM] (active).
With `CC(C)C1=C[C@@]23CC[C@@H]4[C@](C)(CCC[C@@]4(C)C(=O)N4CCCNCC4)[C@H]2C[C@@H]1[C@H]1C(=O)CCC(=O)[C@H]13` the figure was 93.7%; with `O=C1C=C(OCC=C(Cl)Cl)C(=O)c2ccccc21`, 92.8%.
With `COc1cccc(/C=C2\SC(=Nc3ccc(NC(C)=O)cc3)NC2=O)c1OC`, the growth is 81.3%.
With `C=CCSSc1ncnc2c1ncn2C1OC(CO)C(O)C1O` (stereo not given), the growth is 17.9%.
Take `Cc1ncc(C(=O)Nc2ccc(CN3CCN(C)CC3)c(C(F)(F)F)c2)cc1C#Cc1cnc2cccnn12`: the growth is 8.94% (active).

The record behind these values is PubChem BioAssay (NCI).
